{
  "source": "PubChem BioAssay AID1063",
  "about": "(University of Pittsburgh Molecular Library Screening Center, 2008)",
  "note": "The campaign covered roughly 200,000 compounds. About 18,000 (9%) were called active. Shown is part of a subset that was picked to be rich in actives. Unmarked numbers belong to inactive results. Rule as the data show it: active = inhibition above about 50%; inactive = the rest.",
  "data": [
    {"assay": "Leishmania major promastigote growth inhibition, primary screen (AID 1063);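 also: promastigotes grown with compound for 44 hours at 28 °C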", "conditions": "Leishmania major promastigotes, resazurin fluorescence viability; at 10 µM; stronger effect = higher value", "values": [
      {"smiles": "COc1ccc(-c2cc(-c3ccc(N)cc3)nc(N)c2C#N)cc1OC", "inhibition": "-6.13%"},
      {"smiles": "Cc1ccc(-c2nc3c(cnn3-c3ccccc3)c(=O)o2)cc1", "inhibition": "-4.66%"},
      {"smiles": "CCOc1cc(NC(=O)c2ccccn2)c(OCC)cc1NC(=O)c1ccc(OC)cc1", "inhibition": "-3.96%"},
      {"smiles": "Fc1cc(Br)ccc1NC(=S)Nc1cccnc1", "inhibition": "5.1%"},
      {"smiles": "Cc1c(CN2CCC(CO)(CCOc3ccccc3)CC2)[nH]c2ccc(Cl)cc12", "inhibition": "100% (active)"},
      {"smiles": "O=C(NCCc1ccccc1)/C(=C\\c1ccc([N+](=O)[O-])cc1)NC(=O)c1ccccc1", "inhibition": "-2.32%"},
      {"smiles": "COc1ccc(F)c(-c2nc(CN3CCC(c4ccccc4)CC3)c(C)o2)c1", "inhibition": "48.2%"},
      {"smiles": "Cc1csc(NC(=O)CSc2ccc(-c3ccc(F)cc3)nn2)n1", "inhibition": "7.99%"},
      {"smiles": "COc1ccccc1-c1nnc(NC(=O)c2ccc3ncsc3c2)o1", "inhibition": "80.7% (active)"},
      {"smiles": "Nc1ccc(OCC(O)C[n+]2ccc(CCS(=O)(=O)[O-])cc2)cc1", "note": "(centres undefined)", "inhibition": "-3.78%"},
      {"smiles": "O=C(Nc1ccc2oc(-c3ccc4ccccc4c3)nc2c1)c1cccs1", "inhibition": "-1.1%"},
      {"smiles": "NC(=O)c1c(Nc2nc3c(F)cccc3s2)sc2c1CCCC2", "inhibition": "0.33%"},
      {"smiles": "C/C(=C\\c1ccco1)CN1CCC(N2CCC(C(=O)N3CCOCC3)CC2)CC1", "inhibition": "77.8% (active)"},
      {"smiles": "CCN(CC)c1ccc(/C=N/Nc2nc(C)cc(=O)[nH]2)cc1", "inhibition": "-1.36%"},
      {"smiles": "CCCN(CC(=O)Nc1ccc(OC)c(OC)c1)CC(=O)Nc1ccc(F)c(F)c1F", "inhibition": "-4.92%"},
      {"smiles": "O=C(N/N=C/c1ccc([N+](=O)[O-])cc1)C(=O)N1CCCC1", "inhibition": "-5.07%"},
      {"smiles": "O=C(CSc1ncnc2c1nnn2Cc1ccc(F)cc1)NC1CCCC1", "inhibition": "-6.62%"},
      {"smiles": "c1ccc(-c2cc(-c3nnc4sc(-c5ccccn5)nn34)[nH]n2)cc1", "inhibition": "84.6% (active)"},
      {"smiles": "CC1(C)OC(=O)C(=CSc2ccc(C(C)(C)C)cc2)C(=O)O1", "inhibition": "-9.81%"},
      {"smiles": "O=C(COC(=O)c1c2c(nc3ccccc13)/C(=C\\c1cccs1)CCC2)Nc1ccccc1Cl", "inhibition": "27.8%"},
      {"smiles": "N#CCSc1nc2ccccc2c(=O)n1-c1ccccc1", "inhibition": "4.35%"},
      {"smiles": "CCS(=O)(=O)Nc1ccc(C2=NN(C(C)=O)C(c3cccs3)C2)cc1", "note": "(centres undefined)", "inhibition": "0.67%"},
      {"smiles": "CNC(=S)N/N=C/c1ccc(OCc2ccccc2)c(Br)c1", "inhibition": "1.78%"},
      {"smiles": "O=C(Nc1ccccc1)O/N=C1\\CCCCC1c1ccc([N+](=O)[O-])cc1[N+](=O)[O-]", "note": "(centres undefined)", "inhibition": "99.6% (active)"},
      {"smiles": "Cc1nn(-c2ncc(C(F)(F)F)cc2Cl)c(=O)n1-c1ccccc1", "inhibition": "-12.9%"},
      {"smiles": "COc1ccc(C(=O)NC(=O)CSc2nnc(-c3ccco3)n2-c2ccccc2)cc1", "inhibition": "-4.51%"},
      {"smiles": "CN(c1ccc(OCC(=O)OCC(=O)Nc2cccc([N+](=O)[O-])c2)cc1)S(=O)(=O)c1ccc(F)cc1", "inhibition": "-5.95%"},
      {"smiles": "Cc1cc(C)c2[nH]c(=O)c(CN(Cc3ccccc3)C(=S)NCCCN(C)C)cc2c1", "inhibition": "100% (active)"},
      {"smiles": "CC(C)CCNC(=O)c1cccnc1Sc1ccccc1", "inhibition": "32.8%"},
      {"smiles": "Cc1ccc(-n2c(C)cc(/C=C(\\C#N)C(=O)NCC3CCCO3)c2C)cc1", "note": "(centres undefined)", "inhibition": "-2.28%"},
      {"smiles": "COc1ccc(OCC(=O)N2CCN(C(=O)COc3ccccc3)CC2)cc1", "inhibition": "-5.93%"},
      {"smiles": "Oc1c(CN2CCN(c3ccc(F)cc3)CC2)cc(Cl)c2cccnc12", "inhibition": "100% (active)"},
      {"smiles": "CCn1nccc1C(=O)Nc1ccc(S(=O)(=O)NC23CC4CC(CC(C4)C2)C3)cc1", "inhibition": "47.6%"},
      {"smiles": "O=C(O)c1ccc(N/N=C/c2ccc3ncccc3c2)cc1", "inhibition": "-9.46%"},
      {"smiles": "Cc1ccc(-c2n[nH]c(=S)n2/N=C/c2cc3c(cc2[N+](=O)[O-])OCO3)cc1", "inhibition": "-0.37%"},
      {"smiles": "O=C(CC1C(=O)NCCN1Cc1ccc(-c2ccccc2)cc1)NCC1CCOCC1", "note": "(centres undefined)", "inhibition": "2.89%"},
      {"smiles": "COc1cc(N/C=C2\\CC(=O)NC(C)=C2C#N)cc(OC)c1OC", "inhibition": "-6.28%"},
      {"smiles": "O=C(c1ccc(F)cc1)N1CCCC(c2nc(-c3cccs3)no2)C1", "note": "(centres undefined)", "inhibition": "5.3%"},
      {"smiles": "Cc1ccc2c(c1)C1CN(C)CCC1N2C(=S)Nc1ccc(OC(F)F)cc1", "note": "(centres undefined)", "inhibition": "34.5%"},
      {"smiles": "Cc1cccc(N2CCN(C(=O)c3cnn4c(C(F)F)cc(-c5ccccc5)nc34)CC2)c1C", "inhibition": "90.6% (active)"},
      {"smiles": "CCN1CCN(CCNC(=O)c2ccc(/C=C3/Sc4ccccc4N(Cc4cccc(C)c4)C3=O)cc2)CC1", "inhibition": "101% (active)"},
      {"smiles": "Cc1ccc(N(CC(O)CN2CCCC2)S(=O)(=O)c2ccccc2)cc1", "note": "(centres undefined)", "inhibition": "60.2% (active)"},
      {"smiles": "CCc1ccc(CNC(=O)C2CCCN(c3nc4ccccc4o3)C2)cc1", "note": "(centres undefined)", "inhibition": "0.6%"},
      {"smiles": "Cn1c(=O)n(Cc2ccco2)c(=N)c2c3c(sc21)CCCC3", "inhibition": "13.8%"},
      {"smiles": "N#Cc1c(-c2ccc(F)cc2)nc(-c2ccccc2)[nH]c1=O", "inhibition": "3.06%"},
      {"smiles": "CCNS(=O)(=O)c1ccc(NC(=O)Nc2cccc(C(F)(F)F)c2)cc1", "inhibition": "31.4%"},
      {"smiles": "CN1CCN(C(=O)/C(=C\\c2ccc3c(c2)OCO3)NC(=O)c2cccs2)CC1", "inhibition": "-8.78%"},
      {"smiles": "Cc1cc(C)nc(SCC(=O)N(C)C)n1", "inhibition": "-4.86%"},
      {"smiles": "O=C(NCc1cccnc1)c1cccc(-c2cc3ccccc3oc2=O)c1", "inhibition": "3.42%"}
    ]}
  ]
}
